Measured values reported in PubChem BioAssay (Tox21).
Records with an inconclusive call do not appear. Entries that show only a call come without a potency. Unmarked numbers belong to inactive results. Active and inactive are the calls of the source. Unless noted, the call rests on the fitted dose curve; in most records, active means well fitted curve in the direction sought with a large enough effect in the repeat runs; inconclusive means weak or mixed curves; inactive means no such curve, though single readings can be large; an effect the other way counts as inactive or inconclusive.

What was measured:
[1] = qHTS assay to identify aromatase inhibitors - cell viability counter screen (AID 743084);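 further: cells stimulated with testosterone during compound exposure; nearly all actives have a fitted effect of over 55% in size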; further: potency means the concentration at half of the fitted maximal effect
[2] = biological target: Aryl hydrocarbon receptor (Homo sapiens) (UniProt P35869); experiment: qHTS assay to identify small molecule that activate the aryl hydrocarbon receptor (AhR) signaling pathway (AID 743085);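 further: HG2L7.5c1 human HepG2 liver cells with stably integrated DRE-driven firefly reporter; series mostly up to about 70 µM; nearly all actives have a fitted effect of over 15% in size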
In short: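 Luminescence (ONE-Glo) from a dioxin-responsive-element luciferase reporter in HG2L7.5c1 HepG2 cells after 24 hr compound exposure at 37C; viability measured by CellTiter-Fluor fluorescence beforehand.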

[3] = qHTS assay to identify small molecule that activate the aryl hydrocarbon receptor (AhR) signaling pathway - cell viability counter screen (AID 743086); further: nearly all actives have a fitted effect of over 45% in size; further: potency means the concentration at half of the fitted maximal effect
In short: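 HepG2-AhR-luc (HG2L7.5c1) cells, 4000/well, treated 24 h at 37 C with compound; viability measured as CellTiter-Fluor fluorescence after 30 min in the same wells as the luciferase read.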

[4] = qHTS assay to identify small molecule phospholipidosis (PLD) inducers (AID 1259344; active means well fitted curve in the direction sought with a large enough effect; an effect the other way counts as inactive or inconclusive)
In short: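 Image-based: LipidTOX Red pit count/intensity per well and per cell; HepG2, 24 h compound at 37 C, PFA fixation, Hoechst counterstain.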

[5] = biological target: Nuclear receptor subfamily 1 group I member 2 (Rattus norvegicus) (UniProt Q9R1A7); experiment: Rat pregnane X receptor (rPXR) activation by small molecules, qHTS assay (AID 1346983); settings: rPXR luciferase reporter cells, One-Glo luminescence, 24 h; max activation: stronger effect = higher value; further: nearly all actives have a fitted effect of over 20% in size; further: potency means the concentration at half of the fitted maximal effect
In short: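 Cell-based rPXR activation assay: rPXR cells, 2,000 per well, rested 5hr at 37 C, then exposed to compounds in DMSO for 24 hr at 37 C. Luciferase activity read by One-Glo luminescence after 30 min at room temperature.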

[6] = biological target: Nuclear receptor subfamily 1 group I member 2 (Homo sapiens) (UniProt O75469); experiment: CYP3A4 induction through human pregnane X receptor (PXR) by small molecules, qHTS assay (AID 1346984); further: nearly all actives have a fitted effect of over 40% in size; further: potency means the concentration at half of the fitted maximal effect
In short: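 Human PXR activation is tracked via CYP3A4 promoter-luciferase in DPX-2 (HepG2) cells. Compounds treat cells for 24hr at 37C, and luminescence is read after One-Glo.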

[7] = biological target: Nuclear receptor subfamily 1 group I member 2 (Homo sapiens) (UniProt O75469); experiment: Human pregnane X receptor (PXR) activation by small molecules, qHTS assay (AID 1346985); further: nearly all actives have a fitted effect of over 40% in size; further: potency means the concentration at half of the fitted maximal effect
In short: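 DPX-2 cells (HepG2 co-transfected with a PXR response element and a CYP3A4-promoter luciferase construct) were seeded at 2,000 per well, rested 5 hr at 37C, then exposed to DMSO-dissolved compounds for 24 hr. Activation was read as luciferase luminescence.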

[8] = biological target: Peroxisome proliferator-activated receptor gamma (Homo sapiens) (UniProt P37231); experiment: qHTS assay to identify small molecule agonists of the peroxisome proliferator-activated receptor gamma (PPARg) signaling pathway (AID 743094; active means well fitted activation curve with a large enough effect in the signal ratio in the repeat runs, not every such curve was filed as active; the % refers to the signal ratio)
In short: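 Cell-based bla reporter, HEK293H background, PPARg-driven UAS. Pre-incubation 5 h, 37C, 5% CO2. Compound 17 h, 37C. Substrate 1 h RT; fluorescence.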

Sequence of Peroxisome proliferator-activated receptor gamma (Homo sapiens) (P37231 whole entry, looked up): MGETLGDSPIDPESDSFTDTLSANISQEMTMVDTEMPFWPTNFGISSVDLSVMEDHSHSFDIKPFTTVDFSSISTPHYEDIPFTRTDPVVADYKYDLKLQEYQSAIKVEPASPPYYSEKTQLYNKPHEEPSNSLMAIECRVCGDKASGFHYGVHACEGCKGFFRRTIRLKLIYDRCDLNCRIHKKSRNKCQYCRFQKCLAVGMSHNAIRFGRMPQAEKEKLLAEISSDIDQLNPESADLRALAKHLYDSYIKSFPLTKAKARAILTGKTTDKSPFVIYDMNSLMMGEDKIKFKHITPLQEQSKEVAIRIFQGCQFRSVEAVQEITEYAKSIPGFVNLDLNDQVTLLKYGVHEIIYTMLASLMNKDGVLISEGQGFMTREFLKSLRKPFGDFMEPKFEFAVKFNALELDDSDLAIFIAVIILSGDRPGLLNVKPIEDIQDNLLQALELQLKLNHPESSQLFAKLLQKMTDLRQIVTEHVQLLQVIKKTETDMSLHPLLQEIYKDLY
Sequence of Aryl hydrocarbon receptor (Homo sapiens) (P35869 whole entry, looked up): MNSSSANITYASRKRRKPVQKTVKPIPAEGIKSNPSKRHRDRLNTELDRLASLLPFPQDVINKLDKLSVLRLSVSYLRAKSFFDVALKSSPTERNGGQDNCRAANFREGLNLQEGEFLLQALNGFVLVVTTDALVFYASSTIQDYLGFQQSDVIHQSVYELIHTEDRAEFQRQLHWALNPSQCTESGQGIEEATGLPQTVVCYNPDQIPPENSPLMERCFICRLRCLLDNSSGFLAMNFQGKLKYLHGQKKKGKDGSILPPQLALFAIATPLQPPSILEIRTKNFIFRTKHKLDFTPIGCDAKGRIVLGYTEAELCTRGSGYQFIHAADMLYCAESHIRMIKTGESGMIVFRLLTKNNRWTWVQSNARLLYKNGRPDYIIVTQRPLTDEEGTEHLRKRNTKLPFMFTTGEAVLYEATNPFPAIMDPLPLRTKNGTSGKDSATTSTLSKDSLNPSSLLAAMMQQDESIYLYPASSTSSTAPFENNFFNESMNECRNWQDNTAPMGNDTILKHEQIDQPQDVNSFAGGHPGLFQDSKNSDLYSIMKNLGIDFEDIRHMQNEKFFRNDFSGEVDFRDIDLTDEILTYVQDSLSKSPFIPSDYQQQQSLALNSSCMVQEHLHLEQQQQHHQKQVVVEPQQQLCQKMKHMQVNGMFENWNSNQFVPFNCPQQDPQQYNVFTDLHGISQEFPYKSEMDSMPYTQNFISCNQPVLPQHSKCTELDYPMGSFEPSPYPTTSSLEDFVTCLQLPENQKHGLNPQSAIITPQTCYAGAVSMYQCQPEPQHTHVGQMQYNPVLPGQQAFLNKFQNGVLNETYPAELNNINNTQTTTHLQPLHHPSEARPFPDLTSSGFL
Sequence of Nuclear receptor subfamily 1 group I member 2 (Rattus norvegicus) (Q9R1A7 whole entry, looked up): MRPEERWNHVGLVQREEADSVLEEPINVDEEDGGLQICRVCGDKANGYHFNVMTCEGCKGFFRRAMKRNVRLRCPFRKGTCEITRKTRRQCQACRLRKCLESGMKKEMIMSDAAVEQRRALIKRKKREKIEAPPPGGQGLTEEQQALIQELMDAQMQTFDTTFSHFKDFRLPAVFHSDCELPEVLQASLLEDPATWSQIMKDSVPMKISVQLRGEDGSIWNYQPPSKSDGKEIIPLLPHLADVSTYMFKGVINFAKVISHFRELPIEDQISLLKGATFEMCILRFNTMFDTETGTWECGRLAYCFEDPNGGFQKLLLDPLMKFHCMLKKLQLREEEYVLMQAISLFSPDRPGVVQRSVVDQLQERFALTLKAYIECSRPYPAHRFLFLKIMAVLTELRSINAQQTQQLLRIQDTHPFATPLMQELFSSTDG

| Compound | Potency [1] | Potency [2] | Potency [3] | Potency [4] | max activation [5] | Potency [6] | Potency [7] | Potency [8] | PLD induction [4] | Potency [5] |
| --- | --- | --- | --- | --- | --- | --- | --- | --- | --- | --- |
| C=C(NC(=O)C(=C)NC(=O)c1csc(C2=N[C@@H]3c4csc(n4)[C@H]4NC(=O)c5csc(n5)[C@H]([C@](C)(O)[C@@H](C)O)NC(=O)[C@H]5CSC(=N5)C(=CC)NC(=O)C([C@@H](C)O)NC(=O)c5csc(n5)[C@]3(CC2)NC(=O)[C@H](C)NC(=O)C(=C)NC(=O)[C@H](C)NC(=O)C([C@@H](C)CC)NC2C=Cc3c([C@H](C)O)cc(nc3C2O)C(=O)O[C@@H]4C)n1)C(N)=O (some centres not stated) | 11.4 µM (active) | inactive | inactive | inactive | -3.21% | inactive | inactive | – | – | – |
| CC1(C)S[C@@H]2[C@H](NC(=O)C3(N)CCCCC3)C(=O)N2[C@H]1C(=O)O | inactive | inactive | inactive | inactive | -4.4% | inactive | inactive | – | – | – |
| COc1ccc(C[C@H](N)C(=O)N[C@H]2[C@@H](O)[C@H](n3cnc4c(N(C)C)ncnc43)O[C@@H]2CO)cc1 | 9.44 µM (active) | inactive | 3.76 µM (active) | inactive | -3.7% | inactive | inactive | – | – | – |
| OCC(O)CO | – | – | – | inactive | -5.18% | – | – | – | – | – |
| OCC(S)CS (configuration not stated) | inactive | inactive | inactive | inactive | -4.08% | inactive | inactive | – | – | – |
| Cc1ccccc1 | – | – | – | inactive | – | – | – | – | – | – |
| COc1cc(C)c(/C=C/C(C)=C/C=C/C(C)=C/C(=O)O)c(C)c1C | inactive | inactive | inactive | inactive | -4.44% | inactive | inactive | – | – | – |
| O=C(O)C1CCCN1 (configuration not stated) | inactive | inactive | inactive | inactive | -0.193% | inactive | inactive | – | – | – |
| CO/N=C(\C(=O)N[C@@H]1C(=O)N2C(C(=O)O)=CCS[C@H]12)c1csc(N)n1 | inactive | inactive | inactive | inactive | -4.38% | inactive | inactive | inactive | – | – |
| C[C@H](O)[C@H](O)[C@H]1CNc2nc(N)[nH]c(=O)c2N1 | inactive | inactive | inactive | inactive | -2.27% | inactive | inactive | inactive | – | – |
| CCCCC[C@H](O)/C=C/[C@H]1[C@H](O)CC(=O)[C@@H]1CCCCCCC(=O)O | inactive | inactive | inactive | inactive | -0.783% | inactive | inactive | – | – | – |
| CCCCC/C=C\C/C=C\C/C=C\CCCCC(=O)O | inactive | inactive | inactive | inactive | -0.879% | inactive | inactive | – | – | – |
| OC[C@H]1OC([S-])[C@H](O)[C@@H](O)[C@@H]1O.[Au+] (some centres not stated) | inactive | inactive | inactive | inactive | -6.36% | inactive | inactive | – | – | – |
| O=C1N=C2SCCN2C(=O)C1Cc1ccc(Cl)cc1 (configuration not stated) | – | – | – | inactive | -2.07% | inactive | inactive | – | – | – |
| C[C@]12CC[C@@H]3c4ccc(OS(=O)(=O)O)cc4CC[C@H]3[C@@H]1CCC2=O | – | – | – | – | – | – | – | – | 0.241% [at 7.66 µM] | – |
| COc1ccc(C(=O)CCC(=O)O)c2ccccc12 | inactive | inactive | inactive | inactive | -4.04% | inactive | inactive | – | – | – |
| CCOC(=O)C1=C(COCCN)NC(C)=C(C(=O)OC)C1c1ccccc1Cl (configuration not stated) | inactive | inactive | 23.7 µM (active) | inactive | 3.61% | 8.91 µM (active) | 8.91 µM (active) | – | – | – |
| Clc1cc(Cl)c(OCC#CI)cc1Cl | 21.1 µM (active) | inactive | 26.6 µM (active) | inactive | -1.32% | inactive | inactive | – | – | – |
| CC[C@H](C)[C@H]1O[C@]2(CC[C@@H]1C)C[C@@H]1C[C@@H](C/C=C(\C)[C@@H](O[C@H]3C[C@H](OC)[C@@H](O[C@H]4C[C@H](OC)[C@@H](O)[C@H](C)O4)[C@H](C)O3)[C@@H](C)/C=C/C=C3\CO[C@@H]4[C@H](O)C(C)=C[C@@H](C(=O)O1)[C@]34O)O2 | inactive | inactive | inactive | inactive | -15.7% | inactive | inactive | – | – | – |
| CCC(=O)O[C@@H]1CC(=O)O[C@H](C)C/C=C/C=C/[C@H](O)[C@H](C)C[C@H](CC=O)[C@H](O[C@@H]2O[C@H](C)[C@@H](O[C@H]3C[C@@](C)(O)[C@@H](OC(=O)CC)[C@H](C)O3)[C@H](N(C)C)[C@H]2O)[C@H]1OC | inactive | inactive | inactive | inactive | -4.74% | inactive | inactive | – | – | – |
| CO[C@H]1C[C@H](O[C@@H]2/C(C)=C/C[C@@H]3C[C@@H](C[C@]4(CC[C@H](C)[C@@H](C5CCCCC5)O4)O3)OC(=O)[C@@H]3C=C(C)/C(=N/O)[C@H]4OC/C(=C\C=C\[C@@H]2C)[C@]43O)O[C@@H](C)[C@@H]1O | inactive | inactive | inactive | inactive | -0.144% | inactive | inactive | – | – | – |
| CNC(C)[C@@H]1CC[C@@H](N)[C@@H](O[C@H]2[C@H](O)[C@@H](O[C@H]3OC[C@](C)(O)[C@H](NC)[C@H]3O)[C@H](N)C[C@@H]2N)O1 (some centres not stated) | – | – | – | inactive | -0.0148% | inactive | inactive | – | – | – |
| CCN1C(=O)NC(c2ccccc2)C1=O (configuration not stated) | inactive | inactive | inactive | inactive | 7.71% | inactive | inactive | – | – | – |
| CC[C@@]1(O)C(=O)OCc2c1cc1n(c2=O)Cc2cc3c([N+](=O)[O-])cccc3nc2-1 | – | – | – | inactive | – | inactive | inactive | – | – | 6.31 µM (active) |
| CCCCCCCCCCCC(=O)OC[C@@H](O)C1OC[C@H](O)[C@H]1O (some centres not stated) | inactive | inactive | inactive | inactive | -2.81% | inactive | inactive | inactive | – | – |
